Measurements as given in PubChem BioAssay (NCATS).
Inconclusive results are not listed. A number with no mark means an inactive call. Activity calls are given as the source filed them. Calls follow the shape of the dose curve; as a rule, active = well fitted inhibition curve with a large enough effect in the repeat runs; inconclusive = weak or mixed curves; inactive = flat fitted curve, though single readings scatter.

biological target: Cytochrome P450 2D6 (Homo sapiens) (UniProt P10635); test: Cytochrome P450 family 2 subfamily D member 6 (CYP2D6) small molecule antagonists: luciferase biochemical (cell-free) qHTS assay (AID 1645840); conditions: P450-Glo CYP2D6 enzyme, luciferin luminescence, 1 h; series mostly up to 57.4 µM; activity change, negative = inhibition: at the top concentration; also: nearly all actives have a fitted effect of over 55% in size
Procedure, shortened: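 P450-Glo CYP2D6 system: proluciferin substrate converted by enzyme to luciferin, read by luminescence proportional to activity. Enzyme-substrate mix with compound 10 min at room temperature, then NADPH regeneration 1 h before detection reagent.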
% is scaled to controls: 0 for no effect and ±100 for the full control effect; potency is read from the fitted curve at half-maximal effect.

Cytochrome P450 2D6 (Homo sapiens), sequence (P10635 whole entry, looked up): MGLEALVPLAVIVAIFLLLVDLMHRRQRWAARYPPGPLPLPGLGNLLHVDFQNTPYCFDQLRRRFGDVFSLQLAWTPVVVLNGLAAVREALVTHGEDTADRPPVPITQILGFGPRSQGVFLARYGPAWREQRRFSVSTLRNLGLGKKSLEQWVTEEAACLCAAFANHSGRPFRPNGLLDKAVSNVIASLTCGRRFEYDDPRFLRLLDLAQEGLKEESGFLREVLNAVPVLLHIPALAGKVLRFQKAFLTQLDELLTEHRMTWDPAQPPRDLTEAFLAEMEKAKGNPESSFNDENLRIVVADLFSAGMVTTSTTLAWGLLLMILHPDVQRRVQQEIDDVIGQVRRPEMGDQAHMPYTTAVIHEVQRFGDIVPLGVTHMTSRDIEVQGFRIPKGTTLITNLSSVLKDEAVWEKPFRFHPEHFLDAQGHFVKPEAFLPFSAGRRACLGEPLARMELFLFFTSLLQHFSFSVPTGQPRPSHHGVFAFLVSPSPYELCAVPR

| SMILES | Potency | activity change, negative = inhibition |
| --- | --- | --- |
| COc1ccc2cc3[n+](cc2c1OC)CCc1cc2c(cc1-3)OCO2 | 1.55 µM (active) |  |
| O=c1cc(O)c(Cl)c[nH]1 |  | 11.4% |
| COc1ccccc1OCC(O)COC(N)=O (stereo unspecified) |  | 6.61% |
| CCN[C@H]1C[C@H](C)S(=O)(=O)c2sc(S(N)(=O)=O)cc21 |  | -14% |
| CCC(=O)O[C@]1(C(=O)CCl)[C@@H](C)C[C@H]2[C@@H]3CCC4=CC(=O)C=C[C@]4(C)[C@@]3(F)[C@@H](O)C[C@@]21C | 11 µM (active) |  |
| COc1cc(NS(=O)(=O)c2ccc(N)cc2)nc(OC)n1 |  | -17.9% |
| CC(C)OC(=O)OCOP(=O)(CO[C@H](C)Cn1cnc2c(N)ncnc21)OCOC(=O)OC(C)C |  | 2.25% |
| O=P(O)(O)C(O)(Cc1cccnc1)P(=O)(O)O |  | 8.97% |
| CC(C)C[C@H](NC(=O)[C@H](CCc1ccccc1)NC(=O)CN1CCOCC1)C(=O)N[C@@H](Cc1ccccc1)C(=O)N[C@@H](CC(C)C)C(=O)[C@@]1(C)CO1 |  | -2.23% |
| CNS(=O)(=O)Cc1ccc2[nH]cc(CCN(C)C)c2c1 |  | -25.1% |
| COc1cnc(NS(=O)(=O)c2ccc(N)cc2)nc1 |  | 2.58% |
| CO[C@@]12[C@H](COC(N)=O)C3=C(C(=O)C(C)=C(N)C3=O)N1C[C@@H]1N[C@@H]12 | 12.3 µM (active) |  |
| COc1ccc(-c2ccc3cc(C(=O)O)ccc3c2)cc1C12CC3CC(CC(C3)C1)C2 |  | -22.4% |
| O=NN(CCCl)C(=O)NC1CCCCC1 |  | 18.8% |
| CC(=O)[C@H]1CC[C@H]2[C@@H]3CC=C4C[C@@H](O)CC[C@]4(C)[C@H]3CC[C@]12C |  | 1.28% |
| N[C@@H](C(=O)N[C@@H]1C(=O)N2C(C(=O)O)=C(Cl)CS[C@H]12)c1ccccc1 |  | 16.7% [at 11.5 µM] |
